Experimental data: the supplement of paper PMC4466140

Experiments:
Test in all cases: SPOT peptide array binding signal intensity (averaged, normalized) (arbitrary units (background-subtracted, floor 0; scale differs between SH3 domains)); higher = stronger binding of the SH3 domain to the peptide
[1] = target: AgAbp1
Experimental: (§1)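 GST-tagged SH3 domains from S. cerevisiae (Sc), A. gossypii (Ag), C. albicans (Ca) and S. pombe (Sp) were incubated at 10 ug/ml overnight at 4 C on cellulose SPOT membranes carrying 292 synthetic 15-mer peptides mined from the S. cerevisiae proteome (cysteines replaced by serines). Binding was detected with anti-GST antibody, HRP secondary and chemiluminescence, quantified with Genespotter, and reported as normalized spot intensities averaged over biological replicates.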

[2] = target: AgBbc1
Experimental: as §1

[3] = target: AgBem1-D1
Experimental: as §1

[4] = target: AgBzz1-D1
Experimental: as §1

[5] = target: AgBzz1-D2
Experimental: as §1

[6] = target: AgCyk3
Experimental: as §1

[7] = target: AgFus1
Experimental: as §1

[8] = target: AgHof1
Experimental: as §1

[9] = target: AgHse1
Experimental: as §1

[10] = target: AgLsb1
Experimental: as §1

[11] = target: AgLsb4
Experimental: as §1

[12] = target: AgMyo5
Experimental: as §1

[13] = target: AgNbp2
Experimental: as §1

[14] = target: AgRvs167
Experimental: as §1

[15] = target: AgSho1
Experimental: as §1

[16] = target: AgSla1-D1-D2
Experimental: as §1

[17] = target: AgSla1-D3
Experimental: as §1

[18] = target: CaAbp1-D1
Experimental: as §1

[19] = target: CaAbp1-D2
Experimental: as §1

[20] = target: CaBbc1
Experimental: as §1

[21] = target: CaBem1-D1
Experimental: as §1

[22] = target: CaBzz1-D1
Experimental: as §1

[23] = target: CaBzz1-D2
Experimental: as §1

[24] = target: CaCyk3
Experimental: as §1

[25] = target: CaFus1
Experimental: as §1

[26] = target: CaHof1
Experimental: as §1

[27] = target: CaHse1
Experimental: as §1

[28] = target: CaLsb1
Experimental: as §1

[29] = target: CaLsb4
Experimental: as §1

[30] = target: CaMyo5
Experimental: as §1

[31] = target: CaNbp2
Experimental: as §1

[32] = target: CaRvs167
Experimental: as §1

[33] = target: CaRvs167-3
Experimental: as §1

[34] = target: CaSho1
Experimental: as §1

[35] = target: CaSla1-D1-D2
Experimental: as §1

[36] = target: CaSla1-D3
Experimental: as §1

[37] = target: ScAbp1
Experimental: as §1

[38] = target: ScBbc1
Experimental: as §1

[39] = target: ScBem1-D1
Experimental: as §1

[40] = target: ScBzz1-D1
Experimental: as §1

[41] = target: ScBzz1-D2
Experimental: as §1

[42] = target: ScCyk3
Experimental: as §1

[43] = target: ScFus1
Experimental: as §1

[44] = target: ScHof1
Experimental: as §1

[45] = target: ScHse1
Experimental: as §1

[46] = target: ScLsb1
Experimental: as §1

[47] = target: ScLsb2
Experimental: as §1

[48] = target: ScLsb3
Experimental: as §1

[49] = target: ScLsb4
Experimental: as §1

[50] = target: ScMyo3
Experimental: as §1

[51] = target: ScMyo5
Experimental: as §1

[52] = target: ScNbp2
Experimental: as §1

[53] = target: ScPex13
Experimental: as §1

[54] = target: ScRvs167
Experimental: as §1

[55] = target: ScSho1
Experimental: as §1

[56] = target: ScSla1-D1-D2
Experimental: as §1

[57] = target: ScSla1-D3
Experimental: as §1

[58] = target: SpAbp1-D1
Experimental: as §1

[59] = target: SpBbc1
Experimental: as §1

[60] = target: SpBzz1-D1
Experimental: as §1

[61] = target: SpBzz1-D2
Experimental: as §1

[62] = target: SpCyk3
Experimental: as §1

[63] = target: SpHof1
Experimental: as §1

[64] = target: SpHof1-2
Experimental: as §1

[65] = target: SpHof1-3
Experimental: as §1

[66] = target: SpHse1
Experimental: as §1

[67] = target: SpLsb1
Experimental: as §1

[68] = target: SpLsb4
Experimental: as §1

[69] = target: SpMyo1
Experimental: as §1

[70] = target: SpNbp2
Experimental: as §1

[71] = target: SpPex13
Experimental: as §1

[72] = target: SpRvs167
Experimental: as §1

[73] = target: SpSla1-D1-D2
Experimental: as §1

[74] = target: SpSla1-D3
Experimental: as §1

AERNYAPRLPRRETS
SPOT peptide array binding signal intensity [1]: 20
SPOT peptide array binding signal intensity [2]: 69.8
SPOT peptide array binding signal intensity [3]: 44.8
SPOT peptide array binding signal intensity [4]: 77
SPOT peptide array binding signal intensity [5]: 128
SPOT peptide array binding signal intensity [6]: 1
SPOT peptide array binding signal intensity [7]: 3.25
SPOT peptide array binding signal intensity [8]: 124
SPOT peptide array binding signal intensity [9]: 87.5
SPOT peptide array binding signal intensity [10]: 289
SPOT peptide array binding signal intensity [11]: 3440
SPOT peptide array binding signal intensity [12]: ≤ 0
SPOT peptide array binding signal intensity [13]: 128
SPOT peptide array binding signal intensity [14]: 340
SPOT peptide array binding signal intensity [15]: ≤ 0
SPOT peptide array binding signal intensity [16]: 1.5
SPOT peptide array binding signal intensity [17]: ≤ 0
SPOT peptide array binding signal intensity [18]: 84
SPOT peptide array binding signal intensity [19]: 61
SPOT peptide array binding signal intensity [20]: 454
SPOT peptide array binding signal intensity [21]: 25.5
SPOT peptide array binding signal intensity [22]: 171
SPOT peptide array binding signal intensity [23]: 62.6
SPOT peptide array binding signal intensity [24]: 9
SPOT peptide array binding signal intensity [25]: 23.8
SPOT peptide array binding signal intensity [26]: 7.5
SPOT peptide array binding signal intensity [27]: 222
SPOT peptide array binding signal intensity [28]: 4.75
SPOT peptide array binding signal intensity [29]: 4670
SPOT peptide array binding signal intensity [30]: 5.5
SPOT peptide array binding signal intensity [31]: 52.5
SPOT peptide array binding signal intensity [32]: 1200
SPOT peptide array binding signal intensity [33]: ≤ 0
SPOT peptide array binding signal intensity [34]: 22.5
SPOT peptide array binding signal intensity [35]: 19
SPOT peptide array binding signal intensity [36]: 0.75
SPOT peptide array binding signal intensity [37]: 27.8
SPOT peptide array binding signal intensity [38]: 22.4
SPOT peptide array binding signal intensity [39]: 6
SPOT peptide array binding signal intensity [40]: 56.8
SPOT peptide array binding signal intensity [41]: 73.8
SPOT peptide array binding signal intensity [42]: 2.25
SPOT peptide array binding signal intensity [43]: ≤ 0
SPOT peptide array binding signal intensity [44]: 17.1
SPOT peptide array binding signal intensity [45]: 42
SPOT peptide array binding signal intensity [46]: 184
SPOT peptide array binding signal intensity [47]: 158
SPOT peptide array binding signal intensity [48]: 6160
SPOT peptide array binding signal intensity [49]: 3130
SPOT peptide array binding signal intensity [50]: 0.75
SPOT peptide array binding signal intensity [51]: ≤ 0
SPOT peptide array binding signal intensity [52]: 283
SPOT peptide array binding signal intensity [53]: 252
SPOT peptide array binding signal intensity [54]: 2200
SPOT peptide array binding signal intensity [55]: 268
SPOT peptide array binding signal intensity [56]: 206
SPOT peptide array binding signal intensity [57]: 13
SPOT peptide array binding signal intensity [58]: 50.5
SPOT peptide array binding signal intensity [59]: 7.25
SPOT peptide array binding signal intensity [60]: 332
SPOT peptide array binding signal intensity [61]: 4.5
SPOT peptide array binding signal intensity [62]: 2
SPOT peptide array binding signal intensity [63]: 49.2
SPOT peptide array binding signal intensity [64]: 10.2
SPOT peptide array binding signal intensity [65]: 197
SPOT peptide array binding signal intensity [66]: 85.5
SPOT peptide array binding signal intensity [67]: 177
SPOT peptide array binding signal intensity [68]: 3100
SPOT peptide array binding signal intensity [69]: 11.5
SPOT peptide array binding signal intensity [70]: ≤ 0
SPOT peptide array binding signal intensity [71]: 3.5
SPOT peptide array binding signal intensity [72]: 1930
SPOT peptide array binding signal intensity [73]: ≤ 0
SPOT peptide array binding signal intensity [74]: ≤ 0

KFIPSRPAPKPPSSA
SPOT peptide array binding signal intensity [31]: 6170
SPOT peptide array binding signal intensity [32]: 51
SPOT peptide array binding signal intensity [33]: 2
SPOT peptide array binding signal intensity [34]: ≤ 0
SPOT peptide array binding signal intensity [35]: 1010
SPOT peptide array binding signal intensity [36]: 65.5
SPOT peptide array binding signal intensity [37]: 323
SPOT peptide array binding signal intensity [38]: 716
SPOT peptide array binding signal intensity [39]: ≤ 0
SPOT peptide array binding signal intensity [40]: 87
SPOT peptide array binding signal intensity [41]: 8
SPOT peptide array binding signal intensity [42]: 1
SPOT peptide array binding signal intensity [43]: 0.5
SPOT peptide array binding signal intensity [44]: 1
SPOT peptide array binding signal intensity [45]: ≤ 0
SPOT peptide array binding signal intensity [46]: 51.8
SPOT peptide array binding signal intensity [47]: 288
SPOT peptide array binding signal intensity [48]: 982
SPOT peptide array binding signal intensity [49]: 13
SPOT peptide array binding signal intensity [50]: 2740
SPOT peptide array binding signal intensity [51]: 1420
SPOT peptide array binding signal intensity [52]: 8490
SPOT peptide array binding signal intensity [53]: 2800
SPOT peptide array binding signal intensity [54]: 396
SPOT peptide array binding signal intensity [55]: 18
SPOT peptide array binding signal intensity [56]: 1290
SPOT peptide array binding signal intensity [57]: 769
SPOT peptide array binding signal intensity [58]: 602
SPOT peptide array binding signal intensity [59]: 110
SPOT peptide array binding signal intensity [60]: 1050
SPOT peptide array binding signal intensity [61]: 32.8
SPOT peptide array binding signal intensity [62]: ≤ 0
SPOT peptide array binding signal intensity [63]: 9.75
SPOT peptide array binding signal intensity [64]: 9.25
SPOT peptide array binding signal intensity [65]: 144
SPOT peptide array binding signal intensity [66]: 140
SPOT peptide array binding signal intensity [67]: 62
SPOT peptide array binding signal intensity [68]: 865
SPOT peptide array binding signal intensity [69]: 3260
SPOT peptide array binding signal intensity [70]: 1060
SPOT peptide array binding signal intensity [71]: 90
SPOT peptide array binding signal intensity [72]: 319
SPOT peptide array binding signal intensity [73]: ≤ 0
SPOT peptide array binding signal intensity [74]: ≤ 0
